Data published in the supplement of paper PMC6555819.

What was measured:
Assay in all cases: PBM binding z-score (relative to random genomic background probes); higher = stronger binding; sequences stand for … in GC…GCGATTGACAGCGTAGAATGAAGG
[1] = test system: FXR:RXRa (NR concentration 270 nM, RXRa partner concentration 90 nM)
In short: (§1)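 Random background probes are the reference for binding z-scores. These scores derive from regression-normalized fluorescence on custom Agilent 4×180K protein-binding microarrays incubated 1 h with ligand-free nuclear receptor dimers. Binding was detected with antibodies against each partner (one per run).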

[2] = test system: LXRa:RXRa (NR concentration 270 nM, RXRa partner concentration 90 nM)
In short: as §1

[3] = test system: LXRa homodimer (NR concentration 270 nM)
In short: as §1

[4] = test system: LXRb:RXRa (NR concentration 270 nM, RXRa partner concentration 90 nM)
In short: as §1

[5] = test system: LXRb homodimer (NR concentration 270 nM)
In short: as §1

[6] = test system: PPARa:RXRa (NR concentration 270 nM, RXRa partner concentration 90 nM)
In short: as §1

[7] = test system: PPARg:RXRa (NR concentration 180 nM, RXRa partner concentration 90 nM)
In short: as §1

[8] = test system: PPARg:RXRa 270nM:90nM, anti-RXR (NR concentration 270 nM, RXRa partner concentration 90 nM)
In short: as §1

[9] = test system: PPARg:RXRa 30nM:10nM, anti-RXR (NR concentration 30 nM, RXRa partner concentration 10 nM)
In short: as §1

[10] = test system: PPARg:RXRa 90nM:30nM, anti-RXR (NR concentration 90 nM, RXRa partner concentration 30 nM)
In short: as §1

[11] = test system: PPARg:RXRa DBDmut IVT, anti-RXR (DBD mutation: RXRa K156A/R161A, NR concentration 270 nM, RXRa partner concentration 90 nM)
In short: as §1

[12] = test system: PPARg:RXRa IVT, anti-PPARg (NR concentration 270 nM, RXRa partner concentration 90 nM)
In short: as §1

[13] = test system: PPARg DBDmut:RXRa IVT, anti-PPARg (DBD mutation: PPARg1 K132A/R137A, NR concentration 270 nM, RXRa partner concentration 90 nM)
In short: as §1

[14] = test system: PPARg DBDmut IVT, anti-PPARg (DBD mutation: PPARg1 K132A/R137A, NR concentration 270 nM)
In short: as §1

[15] = test system: PPARg homodimer (NR concentration 180 nM)
In short: as §1

[16] = test system: PXR:RXRa (NR concentration 270 nM, RXRa partner concentration 90 nM)
In short: as §1

[17] = test system: PXR homodimer (NR concentration 270 nM)
In short: as §1

[18] = test system: RARa:RXR (NR concentration 270 nM, RXRa partner concentration 90 nM)
In short: as §1

[19] = test system: RARa homodimer (NR concentration 270 nM)
In short: as §1

[20] = test system: RARb:RXRa (NR concentration 270 nM, RXRa partner concentration 90 nM)
In short: as §1

Sequence | PBM binding z-score [1] | PBM binding z-score [2] | PBM binding z-score [3] | PBM binding z-score [4] | PBM binding z-score [5] | PBM binding z-score [6] | PBM binding z-score [7] | PBM binding z-score [8] | PBM binding z-score [9] | PBM binding z-score [10] | PBM binding z-score [11] | PBM binding z-score [12] | PBM binding z-score [13] | PBM binding z-score [14] | PBM binding z-score [15] | PBM binding z-score [16] | PBM binding z-score [17] | PBM binding z-score [18] | PBM binding z-score [19] | PBM binding z-score [20]
GCAACTGGGGCATCAGCAGGTTACCATAACTTAA | -0.117 | -0.265 | -0.205 | 1.08 | -0.444 | 1.83 | 2.26 | 1.76 | 0.0895 | 1.1 | 5.86 | 5.15 | -0.129 | 0.0733 | 0.577 | 0.0192 | -0.0956 | 0.138 | -0.393 | 0.963
ACTATTAGTTGGCTTAGGGCAACCGATACGACGC | 0.0688 | -0.0139 | 0.0233 | -0.136 | 0.573 | -0.171 | 0.739 | -0.00108 | 0.0765 | 0.0615 | 0.277 | 0.0103 | 0.854 | 1.29 | 0.354 | -0.139 | 0.29 | 0.151 | 0.786 | 0.506
CATACAGGGTCAGCTAGGCCGGAGTAGGGACGGC | 4.6 | 2.61 | -0.304 | 1.86 | 0.54 | 3.9 | 2.9 | 2.96 | 0.304 | 1.69 | 0.767 | 2.06 | 0.399 | 0.204 | 1.63 | 1.76 | -0.278 | 2.9 | 0.038 | 3.87
TAGCCTAGGTCAGATCGGGCCAGTATTCGCTATA | 2.53 | 1.19 | -0.155 | 0.7 | -0.147 | 1.71 | 0.0951 | 0.687 | -0.284 | -0.025 | 0.568 | 1.66 | -0.683 | -1.02 | 0.109 | 1.28 | -0.946 | 0.894 | -0.762 | 3.14
CGTCAAAGTTCAACTAAGGTGACGTAAAGCACGC | 7.03 | 6.44 | 4.17 | 4.04 | 2.05 | 5.05 | 5.01 | 5.86 | 2.52 | 4.48 | 0.538 | 2.53 | -0.0247 | 0.457 | 4.07 | 5.89 | 4.65 | 4.4 | 1.76 | 5.17
GCTCGGAGGACAAGGTCAGTGCTTTGTCCGTAGA | 1.54 | 1.23 | -0.17 | 1.09 | -0.53 | 1.94 | 0.00556 | 1.33 | -0.784 | 0.326 | -0.0896 | 0.926 | -1.08 | -0.85 | 0.917 | 1.43 | -0.565 | 1.37 | -1.15 | 3.46
GGAACGAGGGCATTCGAGTTGATAGCTTGGCGAT | 1.76 | 1.65 | -0.471 | 0.207 | -0.992 | 1.36 | 0.667 | 0.802 | -0.342 | 0.275 | 3.44 | 2.2 | -0.209 | -0.379 | -0.157 | 3.79 | 1.99 | 0.494 | -1 | 1.87
CGAACTTGGTCATTGACAGGACAGTGAATAGTAA | 0.086 | -0.0975 | -0.179 | 0.228 | -0.101 | 0.267 | 0.262 | 0.00224 | -0.244 | -0.0611 | 0.617 | 0.897 | 0.111 | 0.232 | 0.209 | 0.0575 | 0.147 | 0.48 | 0.507 | 0.912
AGAATGAGGTTACCAAAGATCAGGGTAACGCTTG | 2.45 | 6.27 | -0.1 | 3.22 | -0.278 | 3.65 | 2.8 | 3.14 | 1.16 | 2.54 | 4.2 | 3.74 | 1.58 | 0.777 | 1.01 | 1.83 | -0.213 | 2.59 | -0.485 | 2.2
CAAACTAGGTCACAGAGGTCAAAGGCCGTGCGTA | 7.21 | 6.33 | 6.87 | 5.9 | 1.61 | 6.36 | 10.5 | 8.37 | 7.41 | 8.58 | 8.7 | 8.85 | 6.92 | 3.61 | 5.45 | 6.54 | 10.8 | 7.58 | 2.81 | 5.22
CCTAATAGTTGACCATAAGGGCAACCGAAGCTCG | 0.919 | 0.486 | 0.29 | 0.606 | 0.214 | 0.827 | 0.664 | 0.43 | 0.117 | 0.37 | -0.0162 | 0.473 | 0.327 | 0.353 | 1.09 | 0.821 | 0.596 | 1.27 | 1.46 | 1.72
CCTACTGGGCCAGAGGTCATTGATTCCAATGCTC | 3.89 | 4.31 | 4.08 | 4.28 | 0.315 | 5.3 | 9.61 | 8.53 | 9.24 | 9.4 | 3.69 | 4.99 | 0.0395 | -0.7 | 2.97 | 4.8 | 1.58 | 4.62 | 0.505 | 3.63
GCTAGCAGGCCATTTGGGTCCCTCAATGACGGGC | -0.228 | -0.686 | -0.879 | -1.21 | -1.22 | -0.512 | -0.133 | -0.261 | -0.743 | -0.708 | -0.0266 | -0.343 | -1.53 | -1.41 | -1.41 | -0.687 | -1.15 | -0.731 | -1.25 | -0.116
TCTACCAGGCCAGAGGGTCACTCAAGAGGTACGG | 1.36 | 1.24 | -0.237 | 1.38 | -0.315 | 2.65 | 2.06 | 3.41 | 3.25 | 3.44 | 1.61 | 1.75 | -0.383 | -0.224 | 1.12 | 1.82 | -0.126 | 2.67 | 0.116 | 2.51
ATATGTAGGTTACATCCTGGTCATTCAGGCTATG | 0.666 | 2.03 | 0.602 | 1.28 | 0.798 | 3.16 | 5.21 | 4.44 | 2 | 3.57 | 7.08 | 7.21 | 2.2 | 2.23 | 0.657 | 0.747 | 0.205 | 1.05 | 0.992 | 1.11
TCATACAGGTAAACAGGTGAAAGTCCGTAAGTTA | 0.989 | 1.11 | 0.506 | 1.2 | 0.202 | 2.18 | 1.6 | 3.16 | 4.13 | 3.71 | 3.22 | 2.7 | 0.361 | 1.11 | 1.16 | 1.03 | 0.792 | 1.42 | 1.16 | 0.895
CGTCAAAGTTCAACTAAGGTAACATAAAGCACGC | 7 | 6.17 | 4.4 | 4.25 | 1.93 | 5.1 | 5.41 | 5.57 | 2.61 | 4.55 | 0.273 | 2.52 | 1.34 | 1.66 | 3.27 | 5.54 | 3.1 | 4.35 | 1.57 | 5.25
ATATGTAGGTTATCGGATCATTCAGTTTGCGCAT | 0.778 | 1.32 | 0.544 | 0.974 | 0.803 | 3.32 | 4.5 | 4.3 | 2.14 | 3.56 | 7.18 | 6.73 | 2.24 | 2.07 | 1.46 | 0.908 | 0.884 | 1.05 | 1.48 | 0.993
